Holding throughout (test): NCI-60 one-dose screen, 48 h (100 = growth as untreated, 0 = no growth, -100 = all killed)
One experiment relates to NCI-H23 lung. Particulars: 10 µM unless noted.
The subject of the next experiment is NCI-H226 lung. Particulars: 10 µM unless noted.
Another experiment concerns NCI-H322M lung. Particulars: 10 µM unless noted.
A further experiment relates to HOP-62 NSCLC. Particulars: 10 µM unless noted.
For another experiment, the system named is NCI-H460 lung. Particulars: 10 µM unless noted.
In the next experiment the test system is HOP-92 NSCLC. Particulars: 10 µM.
The next experiment concerns A549/ATCC NSCLC. The settings on record: 10 µM unless noted.
A further experiment relates to 786-0 renal. Particulars: 10 µM unless noted.
The test system of the next experiment is COLO 205 colon. The settings on record: 10 µM unless noted.
A further experiment deals with DU-145 prostate. The settings on record: 10 µM unless noted.
Another experiment deals with K-562 leukemia. Particulars: 10 µM unless noted.
Another experiment deals with MALME-3M melanoma. The settings on record: 10 µM unless noted.
For another experiment, the system named is MDA-MB-231 breast. The settings on record: 10 µM unless noted.
The next experiment has as its system RXF 393 renal. The settings on record: 10 µM unless noted.
A further experiment deals with SF-268 CNS. The settings on record: 10 µM unless noted.
The next experiment deals with SF-295 CNS. The settings on record: 10 µM unless noted.
Another experiment deals with SF-539 CNS. The settings on record: 10 µM unless noted.
The subject of a further experiment is UACC-257 melanoma. The settings on record: 10 µM unless noted.
The test system of the next experiment is M14 melanoma. The settings on record: 10 µM unless noted.
Another experiment deals with NCI-H522 lung. Particulars: 10 µM unless noted.

The results in this text go back to PubChem BioAssay (NCI).

Compounds without any hit were thinned out: in the full panel of roughly 83,000, 20% have a hit.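 Interpretation: 100, growth as untreated; towards 0, rising growth inhibition; 0, no net growth; 0 to -100, cell death. Compounds scoring below 10 were considered active.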 Unmarked numbers belong to inactive results. The source made the active and inactive calls.

With `CCCn1cnc2c(c1=N)C(c1ccc(F)cc1)c1sc3c(CC)cccc3c1O2` (stereo not drawn), the growth with NCI-H23 lung was 12.4%; in the experiment on NCI-H226 lung, -2.38% (active); in the experiment on NCI-H322M lung, 52%; in the experiment on HOP-62 NSCLC it was 28.2%; in the experiment on NCI-H460 lung it was 2.7% (active); in the experiment on HOP-92 NSCLC it was 34.2%. In addition, the growth in the experiment with A549/ATCC NSCLC is 17%; with 786-0 renal, 5.1% (active); in the experiment with COLO 205 colon it was -51.5% (active); with DU-145 prostate it was 4.9% (active); in the experiment with K-562 leukemia, 6.04% (active); with MALME-3M melanoma, 54.6%. The growth with MDA-MB-231 breast was -19.8% (active); in the experiment on RXF 393 renal, -17.3% (active); in the experiment on SF-268 CNS, 18.8%; in the experiment on SF-295 CNS, 7.42% (active); in the experiment with SF-539 CNS, -25.6% (active); with UACC-257 melanoma, 65.5%. In the experiment on M14 melanoma, the growth was 13.3%.

As to `O=C(O)c1cn(C2CC2)c2cc(N3CCN(C(=O)CN4C(=O)CSC4=O)CC3)c(F)cc2c1=O`, the growth in the experiment on NCI-H23 lung was 103%; in the experiment on NCI-H226 lung, 101%; in the experiment with NCI-H322M lung it was 101%; with HOP-62 NSCLC, 75.8%; in the experiment with NCI-H460 lung, 107%; in the experiment with HOP-92 NSCLC it was 104%. The growth in the experiment with A549/ATCC NSCLC was 93.5%; with 786-0 renal, 94.1%; in the experiment on COLO 205 colon it was 113%; with DU-145 prostate, 90.5%; in the experiment with K-562 leukemia it was 102%; in the experiment with MALME-3M melanoma, 103%. The growth is 81.2% in the experiment with MDA-MB-231 breast; 61.7% in the experiment with RXF 393 renal; 83.5% in the experiment with SF-268 CNS; 106% with SF-295 CNS; 88.5% in the experiment with SF-539 CNS; 107% in the experiment on UACC-257 melanoma. Moreover, the growth in the experiment with M14 melanoma is 108%.

For `COc1cc(-c2ccc3ncnc(NCc4ccccc4)c3c2)cnc1OC`, the growth in the experiment with NCI-H23 lung was 67%; in the experiment with NCI-H226 lung, 68.3%; in the experiment on NCI-H322M lung it was 26.3%; in the experiment with HOP-62 NSCLC, 36.2%; in the experiment on NCI-H460 lung it was 69.1%; with HOP-92 NSCLC it was 5.49% (active). Moreover, the growth was 38.6% in the experiment on A549/ATCC NSCLC; 44.8% with 786-0 renal; 87.6% in the experiment with COLO 205 colon; 24.3% with DU-145 prostate; 85.2% in the experiment on K-562 leukemia; 94.9% in the experiment with MALME-3M melanoma. For the same compound, the growth with MDA-MB-231 breast was 41.5%; in the experiment with RXF 393 renal, -18.3% (active); in the experiment with SF-268 CNS it was 46.5%; with SF-295 CNS it was 55.1%; with SF-539 CNS it was 48.7%; in the experiment on UACC-257 melanoma it was 75.7%. Moreover, the growth in the experiment with M14 melanoma was 86.2%.

For the compound `Cn1cc(CNc2nc3ccc(OC/C(=C/F)CN)cc3o2)ccc1=O`, the growth with NCI-H23 lung is 107%; in the experiment with NCI-H226 lung, 101%; in the experiment on NCI-H322M lung, 99.3%; with HOP-62 NSCLC, 109%; with NCI-H460 lung, 108%; with NCI-H522 lung it was 99.2%. Further, the growth with A549/ATCC NSCLC was 108%; in the experiment on 786-0 renal, 92.4%; in the experiment on COLO 205 colon it was 110%; in the experiment with DU-145 prostate, 110%; in the experiment on K-562 leukemia, 93.8%; in the experiment on MALME-3M melanoma it was 98.7%. In addition, the growth in the experiment on MDA-MB-231 breast is 99.3%; in the experiment with RXF 393 renal, 107%; in the experiment with SF-268 CNS, 102%; with SF-295 CNS, 96.1%; with SF-539 CNS, 97.1%; in the experiment on UACC-257 melanoma it was 111%.

Regarding `CCc1cccc2c3c(sc12)C(c1ccc(OC)cc1)C(C#N)=C(/N=C/c1ccc(Cl)cc1)O3` (stereo not drawn), the growth in the experiment on NCI-H23 lung was 19.9%; with NCI-H226 lung, 41.2%; with NCI-H322M lung, 55.1%; with HOP-62 NSCLC it was 33.8%; in the experiment with NCI-H460 lung, 11.5%; in the experiment with NCI-H522 lung, -40.4% (active). Besides, the growth in the experiment with A549/ATCC NSCLC was 41.5%; in the experiment with 786-0 renal, 39.3%; in the experiment on COLO 205 colon, -18.9% (active); with DU-145 prostate, 18.8%; in the experiment with K-562 leukemia, 11.1%; in the experiment on MALME-3M melanoma, 48.3%. Also, the growth with MDA-MB-231 breast was 40.3%; with RXF 393 renal, -11.4% (active); in the experiment with SF-268 CNS, 60%; with SF-295 CNS, 6.9% (active); in the experiment with SF-539 CNS it was 1.2% (active); in the experiment with UACC-257 melanoma it was 72%.

On to `O=C(Nc1nonc1-c1ccccc1)c1ccc(C(F)(F)F)cc1`, for which the growth was 72.6% in the experiment on NCI-H23 lung; 89.4% with NCI-H226 lung; 86.9% in the experiment with NCI-H322M lung; 81.5% in the experiment on HOP-62 NSCLC; 47.6% in the experiment on NCI-H460 lung; 82.7% with NCI-H522 lung. The growth is 87.3% with A549/ATCC NSCLC; 90.4% in the experiment with 786-0 renal; 119% in the experiment with COLO 205 colon; 92.5% in the experiment with DU-145 prostate; 70% in the experiment with K-562 leukemia; 68.5% in the experiment on MALME-3M melanoma. Besides, the growth in the experiment on MDA-MB-231 breast is 85.1%; in the experiment on RXF 393 renal it was 90.3%; in the experiment on SF-268 CNS, 81.6%; with SF-295 CNS, 59.7%; with SF-539 CNS, 95.9%; in the experiment on UACC-257 melanoma it was 77.8%.

For `CS(=O)(=O)c1ccc(-c2nn(-c3ccccc3)cc2/C=N/NC(=O)c2nc(N)n[nH]2)cc1`, the growth is 96.3% with NCI-H23 lung; 101% with NCI-H226 lung; 104% with NCI-H322M lung; 103% with HOP-62 NSCLC; 83% in the experiment with NCI-H460 lung; 94.2% with NCI-H522 lung. Further, the growth is 97.3% in the experiment with A549/ATCC NSCLC; 96.8% in the experiment with 786-0 renal; 96.3% in the experiment with COLO 205 colon; 90% with DU-145 prostate; 59.4% with K-562 leukemia; 90% in the experiment on MALME-3M melanoma. The growth in the experiment on MDA-MB-231 breast was 98.4%; in the experiment with RXF 393 renal it was 117%; with SF-268 CNS, 103%; with SF-295 CNS, 103%; in the experiment with SF-539 CNS, 99.3%; in the experiment on UACC-257 melanoma it was 98.3%.

Regarding `Cc1c(F)cc(C(N)=O)cc1NCC(=O)Nc1ccc([N+](=O)[O-])cc1`, the growth is 89.2% in the experiment with NCI-H23 lung; 82.2% in the experiment on NCI-H226 lung; 99.4% in the experiment with NCI-H322M lung; 70.6% with HOP-62 NSCLC; 99% in the experiment on NCI-H460 lung; 75.8% in the experiment with HOP-92 NSCLC. For the same compound, the growth in the experiment with A549/ATCC NSCLC was 87.7%; in the experiment on 786-0 renal, 87.5%; with COLO 205 colon, 105%; with DU-145 prostate it was 86.7%; in the experiment with K-562 leukemia it was 101%; in the experiment on MALME-3M melanoma, 109%. Moreover, the growth in the experiment with MDA-MB-231 breast is 89.8%; in the experiment on RXF 393 renal it was 45.5%; in the experiment on SF-268 CNS, 81.2%; in the experiment on SF-295 CNS, 93.6%; with SF-539 CNS it was 95.1%; with UACC-257 melanoma, 102%. The growth with M14 melanoma is 99.1%.
